Assay results reported in PubChem BioAssay.
Activity calls are given as the source filed them.

Experiment: small-molecule microarray binders of probe aXIP, primary screen, biochemical, NeuroSMM set, 635/667 nm fluorescence (AID 1119);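 further: probe is the protein aXip251-270 applied at 1 µg/mL to compound-printed slides; binding of probe to printed compounds measured as 667 nm fluorescence plus signal to noise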
Settings: higher = more signal, called active from +8 up or from −8 down

Composite Z-score, inactive:
CCCCC=C[C@@H](NC(=O)c1ccc(C(F)(F)F)cc1)c1ccccc1 0.734
CC(c1ccccc1)C(O)C1C=CC2C(=O)N(c3ccccc3)C(=O)C2N1Nc1ccc(C#N)cc1 (stereo not given) -0.105
CC(C)(C)N1CC=CC23O[C@@H]4/C=C\CCCOC(=O)C4[C@H]2C(=O)N(CCCCCCO)[C@@H]3C1=O (stereo not given in full) -0.617
COc1ccc(C(O)C2C=CC3C(=O)N(C)C(=O)C3N2Nc2ccc([N+](=O)[O-])cc2[N+](=O)[O-])cc1OCc1ccccc1 (stereo not given) -0.213
C=CC[C@]1(C(=O)N(C)C)COC(c2ccc(OCCCO)cc2)=N1 -0.0102
C[C@@H](OCc1ccccc1)C1NC(=O)[C@@]23C(=O)N[C@@H](Cc4ccccc4)C2[C@H](C)[C@@]2(C)O[C@H]2C3/C=C/C/C=C\CNC(=O)[C@H](Cc2ccccc2)NC1=O (stereo not given in full) 0.069
COc1ccc([Si](C)(C)[C@H]2[C@H](CCO)O[C@@]3(C(=O)N(Cc4ccc(N5CCOC5=O)cc4)c4ccccc43)[C@@H]2C)cc1 -0.392
C=CCC(OC(C)=O)[C@@H]1[C@@H](N(Cc2ccc(-c3ccccc3)cc2)C(=O)c2ccc(C)cc2)c2cc(OCCCO)ccc2N1C(=O)c1ccc2ccccc2c1 (stereo not given in full) -0.46
CC(C)C(=C=CC[C@@H](O)c1cccc(OCCO)c1)CCO -0.137
COCCOC(=O)N1C(=O)[C@@]2(c3cc(C#CC4(O)CCCCCC4)ccc31)[C@H](c1ccc(OCCO)cc1)N1[C@H](c3ccccc3)[C@H](c3ccccc3)OC(=O)[C@H]1[C@@H]2C(=O)N1CCCCCCC1 1.12
Cc1ccc(F)cc1S(=O)(=O)N[C@@H]1CCN(Cc2ccc3[nH]ccc3c2)C1 0.688
C=C(COC)/C(=C/C[C@@H](OC(C)=O)c1ccccc1OCCO)c1cc(C(=O)OC)ccc1OC 1.02
C=CCN1C(=O)[C@]2(O[C@H](CCO)[C@@H]([Si](C)(C)c3ccc(OC)cc3)[C@@H]2C)c2ccccc21 -0.291
COc1ccc(CCNC(=O)[C@@H]2c3ccccc3C(=O)N(CC34CC5CC(CC(C5)C3)C4)[C@H]2c2ccc(CO)cc2)cc1 -0.422
C=CCC(OC(C)=O)[C@@H]1[C@@H](N(Cc2cccc3ccccc23)C(=O)c2ccc(C)cc2)c2cc(OCCCO)ccc2N1C(=O)c1ccc2ccccc2n1 (stereo not given in full) -0.104
COCCCNC(=O)[C@@H]1c2ccccc2C(=O)N(Cc2cc(C(F)(F)F)cc(C(F)(F)F)c2)[C@H]1c1ccc(CO)cc1 -0.0722
CCOC(=O)C[C@H]1[C@H](OC(=O)c2ccc(C(=O)c3ccccc3)cc2)[C@@H](NC(=O)c2ccc3ccccc3c2)c2cc(OCCCO)ccc2N1C(=O)c1ccc2ccccc2n1 0.159
C=CCN1C(=O)[C@]2(O[C@H](CCn3cc([C@H](O)c4ccccc4)nn3)[C@@H]([Si](C)(C)c3ccc(OC)cc3)[C@@H]2C)c2cc(N3C(=O)c4cccc5cccc3c45)ccc21 0.783
CN(C)CCCC[C@@H]1NC(=O)[C@H]2C[C@@H](C(=O)O)[C@@H](c3cccc(OCCO)c3)N2C1=O 0.666
C=CCC(OC(C)=O)[C@@H]1[C@@H](N(Cc2ccc(-c3cccc(C(F)(F)F)c3)o2)C(=O)c2cccc3ccccc23)c2cc(OCCCO)ccc2N1C(=O)c1ccc2ccccc2c1 (stereo not given in full) 0.115
C=C(COC)/C(=C/C[C@H](OC(=O)c1ccncc1)c1ccc(OCCO)cc1)c1cc(C(=O)OC)ccc1OC 0.3
COCCOC(=O)N1C(=O)[C@@]2(c3cc(C#CCC(C(=O)OC)C(=O)OC)ccc31)[C@H](C(=O)N1CCc3cc(OC)c(OC)cc3C1)[C@H]1C(=O)O[C@H](c3ccccc3)[C@H](c3ccccc3)N1[C@@H]2c1ccc(O)cc1 0.131
Cc1ccc(S[C@]2(C(=O)NC3CC3)CC(=O)N(Cc3cc(C(F)(F)F)cc(C(F)(F)F)c3)[C@@H]2c2ccc(CO)cc2I)cc1 0.193
COc1ccc([Si](C)(C)[C@H]2[C@H](CCn3cc([C@H](O)c4ccccc4)nn3)O[C@@]3(C(=O)N(C)c4c(Br)cc(C)cc43)[C@@H]2C)cc1 1.94
CCCCC(O)C1C=CC2C(=O)NC(=O)C2N1Nc1ccc(Cl)cc1Cl (stereo not given) 0.593
C=CCC(OC(C)=O)[C@@H]1[C@@H](N(Cc2ccc(-c3ccccc3)cc2)C(=O)c2ccc(-c3ccccc3)cc2)c2cc(OCCCO)ccc2N1C(=O)c1ccc2ccccc2n1 (stereo not given in full) -0.314
COc1ccc([Si](C)(C)[C@H]2[C@H](CCO)O[C@@]3(C(=O)N(Cc4ccccc4)c4ccc(N(C=O)c5ccccc5)cc43)[C@@H]2C)cc1 -0.328
CN(C)CCCC[C@@H]1NC(=O)[C@H]2C[C@@H](C(=O)NCc3ccc(F)cc3)[C@@H](c3ccc(O)cc3)N2C1=O 1.79
COC(=O)[C@@]1(Cc2ccc(F)cc2)[C@H]2c3cc(C(=O)N(C)C)n(CCO)c3C[C@H]2CN1C(=O)c1ccccc1 -0.551
C=C(/C(=C/C[C@@H](OC(C)=O)c1ccccc1OCCO)c1cc(C(=O)OC)ccc1OC)C(C)C 0.231
CCCCN1CC=CC23O[C@@H]4/C=C\CCC(C)OC(=O)C4[C@H]2C(=O)N(C(C)CO)[C@@H]3C1=O (stereo not given in full) 0.319
NCCCC[C@@H]1NC(=O)[C@H]2C[C@@H](C(=O)NCc3ccc(F)cc3)[C@@H](c3cccc(OCCO)c3)N2C1=O 0.125
COc1cccc(C[C@H]2C[C@@H](CO[Si](C(C)C)(C(C)C)C(C)C)N3C(=O)[C@@]4(C(C)=O)O[C@@]23[C@@H]2C(=O)N(C)C(=O)[C@@H]24)c1 0.544
CC#CCO[Si](C#CCCCCCC)(C(C)C)C(C)C -0.244
O=C1NC(=O)C2C1C=CC(C(O)c1ccc(F)cc1)N2Nc1ccccn1 (stereo not given) -0.531
